Activity calls are given as the source filed them.
Assays:
Albumin (Bos taurus) = Albumin (Bos taurus) (UniProt P02769); test: bovine serum albumin binders on microarray, profiling panel, artefact control for SMM control protein annotation, biochemical, small-molecule microarray, Alexa647 label, 635/667 nm fluorescence (AID 1118); conditions: BSA-A647 binding, fluorescence 635 nm, higher = more signal;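 also: score merges 667 nm emission intensity and signal-to-noise per printed compound spot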
[1] = small-molecule microarray binders of probe aXIP, primary screen, biochemical, NeuroSMM set, 635/667 nm fluorescence (AID 1119); conditions: higher = more signal, called active from +8 up or from −8 down;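 also: probe is the protein aXip251-270 applied at 1 µg/mL to compound-printed slides; binding of probe to printed compounds measured as 667 nm fluorescence plus signal to noise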
[2] = small-molecule binders of probe aNOTCH3, primary screen, biochemical, small-molecule microarray, 635/667 nm fluorescence (AID 1120); conditions: higher = more signal;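 also: probe is a biotin-tagged antibody raised against NOTCH3 rather than NOTCH3 protein; score merges spot fluorescence near 667 nm with spot signal to noise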
[3] = small-molecule binders of probe aNOTCH2, primary screen, biochemical, small-molecule microarray, 635/667 nm fluorescence (AID 1121); conditions: higher = more signal;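 also: score merges feature fluorescence read at 667 nm with its signal to noise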
[4] = target: Carbonic anhydrase 2 (Homo sapiens) (UniProt P00918); test: CAII small-molecule binders, profiling panel, biochemical, small-molecule microarray, Alexa647-labelled CAII (AID 1122); conditions: CAII-A647 binding fluorescence, higher = more signal
[5] = COS7 lysate on small-molecule microarray, probe aHis, 635 nm (AID 1123); conditions: COS7 cell lysate, fluorescence, higher = more signal;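 also: z-score combines 667nm fluorescence intensity with signal-to-noise per printed compound spot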
[6] = compound binding in COS7 lysate, probe aLAP1, primary screen, cell lysate, small-molecule microarray (AID 1124); conditions: probe aLAP1, fluorescence, higher = more signal;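 also: lysate comes from COS7 cells expressing LAP1 and is applied at 0.3 µg/mL; score merges spot fluorescence near 667 nm with signal-to-noise over triplicate slides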
Sam68 (KHDRBS1) = test: Sam68 small-molecule binders, primary screen, biochemical, small-molecule microarray, 635 nm fluorescence (AID 1125); conditions: small-molecule microarray binding, higher = more signal;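 also: score merges 667 nm channel intensity with signal to noise over triplicate slides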
[7] = system: Chordin-like protein 2 (CHRDL2); test: CHRDL2 small-molecule binders, primary screen, biochemical, small-molecule microarray, 635 nm fluorescence (AID 1126); conditions: small-molecule microarray binding, fluorescence 635 nm; higher = more signal;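 also: printed compound slides probed with Chrdl2 protein at 4 µg/mL for 1 h at 4 C; score merges 667 nm emission intensity with signal to noise over three replicate slides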
[8] = target: Concanavalin-A (Canavalia ensiformis) (UniProt P02866); test: ConA small-molecule binders, primary screen, artefact control for SMM control protein annotation, biochemical, small-molecule microarray, Alexa647 label, 635 nm (AID 1127); conditions: ConA-A647 binding fluorescence, higher = more signal;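 also: z combines 667 nm emission intensity with signal-to-noise across three replicate slides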
[9] = anti-His antibody binders, primary screen, artefact control for SMM control protein annotation, biochemical, small-molecule microarray, 635 nm fluorescence (AID 1128); conditions: anti-His Alexa647 antibody binding, higher = more signal;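 also: score merges feature fluorescence with signal-to-noise for each printed compound spot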
[10] = system: Human papillomavirus type 1a E7 protein (residues 1-88); test: HPV1a E7 small-molecule binders, primary screen, biochemical, small-molecule microarray, residues 1-88, 635 nm (AID 1129); conditions: small-molecule microarray binding, fluorescence 635 nm; higher = more signal
[11] = target: Focal adhesion kinase 1 (Homo sapiens) (UniProt Q05397); test: small-molecule microarray binders of FAK, primary screen, biochemical, 635/667 nm fluorescence, BSA, DTT (AID 1130); conditions: PTK2 binding, 635 nm fluorescence, higher = more signal;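 also: composite of spot emission at 667 nm and signal to noise over triplicate slides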
[12] = system: Fibrinogen (Alexa647-labelled); test: fibrinogen binders on compound microarrays, profiling panel, artefact control for SMM control-protein annotation, biochemical, small-molecule microarray, 635/667 nm fluorescence (AID 1131); conditions: fibrinogen-A647 binding fluorescence, higher = more signal;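 also: z-score merges 667 nm fluorescence with per-spot signal-to-noise over triplicate slides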
[13] = target: Follistatin (Homo sapiens) (UniProt P19883); test: follistatin binders on small-molecule microarrays, primary screen, biochemical, small-molecule microarray, 635/667 nm fluorescence (AID 1132); conditions: FST binding, 635 nm fluorescence, higher = more signal
[14] = target: Fibroblast growth factor 2 (Homo sapiens) (UniProt P09038); test: FGF2 binders on small-molecule microarrays, primary screen, biochemical, small-molecule microarray, 635/667 nm fluorescence (AID 1133); conditions: small-molecule microarray binding, FGF2, fluorescence 635/667; higher = more signal
[15] = mitochondrial membrane potential change in A549 cells, profiling panel, cell-based, JC-1 fluorescence, basal, 24 h, 100 nL (AID 1138); conditions: higher = more signal;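 also: A549 lung adenocarcinoma cells under basal conditions with no added stimulus; test concentration not given here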
Lefty1 = Lefty1 binders on small-molecule microarrays, primary screen, biochemical, small-molecule microarray, 635/667 nm fluorescence (AID 1139); conditions: small-molecule microarray binding, fluorescence 635/667; higher = more signal
[16] = system: wheat germ agglutinin (Triticum aestivum), Alexa647-labelled; test: wheat germ agglutinin binders on compound microarrays, profiling panel, artefact control for SMM control-protein annotation, biochemical, small-molecule microarray, 635/667 nm fluorescence (AID 1140); conditions: WGA-A647 binding, 635 nm fluorescence, higher = more signal;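 also: score merges 667 nm feature emission with signal to noise over triplicate slides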
[17] = target: Luciferin 4-monooxygenase (Photinus pyralis) (UniProt P08659); test: firefly luciferase enzyme inhibitors, primary screen, biochemical, luminescence, purified enzyme, 2006 set (AID 1141); conditions: SteadyGlo luminescence, 30 min, higher = more signal, called active from +8 up or from −8 down;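 also: cell-free assay with purified firefly luciferase at 100 ng per well in PBS; test concentration not given here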
Chain of Luciferin 4-monooxygenase (Photinus pyralis) (P08659 whole entry, looked up): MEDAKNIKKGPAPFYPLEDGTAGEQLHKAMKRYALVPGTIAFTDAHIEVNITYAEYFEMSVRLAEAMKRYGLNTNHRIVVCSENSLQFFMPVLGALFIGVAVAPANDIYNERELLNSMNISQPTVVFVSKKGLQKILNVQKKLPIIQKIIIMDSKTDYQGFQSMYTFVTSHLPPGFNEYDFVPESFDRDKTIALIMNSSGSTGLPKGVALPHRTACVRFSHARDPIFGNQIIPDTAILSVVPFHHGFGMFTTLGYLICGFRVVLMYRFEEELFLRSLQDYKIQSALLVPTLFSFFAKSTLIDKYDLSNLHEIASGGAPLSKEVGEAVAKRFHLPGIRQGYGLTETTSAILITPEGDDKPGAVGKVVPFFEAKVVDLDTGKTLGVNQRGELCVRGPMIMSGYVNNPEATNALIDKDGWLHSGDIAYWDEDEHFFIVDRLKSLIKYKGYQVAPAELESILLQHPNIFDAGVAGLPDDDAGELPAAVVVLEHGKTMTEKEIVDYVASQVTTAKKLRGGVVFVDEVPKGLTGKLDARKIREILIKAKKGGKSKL

Chain of Concanavalin-A (Canavalia ensiformis) (P02866 whole entry, looked up): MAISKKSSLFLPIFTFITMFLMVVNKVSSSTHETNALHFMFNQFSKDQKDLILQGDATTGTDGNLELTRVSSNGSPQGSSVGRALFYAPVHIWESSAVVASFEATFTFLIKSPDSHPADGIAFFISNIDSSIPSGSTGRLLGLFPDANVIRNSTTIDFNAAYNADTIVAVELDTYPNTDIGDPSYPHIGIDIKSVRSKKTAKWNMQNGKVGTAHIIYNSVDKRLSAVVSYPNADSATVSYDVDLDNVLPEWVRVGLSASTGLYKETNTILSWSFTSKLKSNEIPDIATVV
Chain of Focal adhesion kinase 1 (Homo sapiens) (Q05397 whole entry, looked up): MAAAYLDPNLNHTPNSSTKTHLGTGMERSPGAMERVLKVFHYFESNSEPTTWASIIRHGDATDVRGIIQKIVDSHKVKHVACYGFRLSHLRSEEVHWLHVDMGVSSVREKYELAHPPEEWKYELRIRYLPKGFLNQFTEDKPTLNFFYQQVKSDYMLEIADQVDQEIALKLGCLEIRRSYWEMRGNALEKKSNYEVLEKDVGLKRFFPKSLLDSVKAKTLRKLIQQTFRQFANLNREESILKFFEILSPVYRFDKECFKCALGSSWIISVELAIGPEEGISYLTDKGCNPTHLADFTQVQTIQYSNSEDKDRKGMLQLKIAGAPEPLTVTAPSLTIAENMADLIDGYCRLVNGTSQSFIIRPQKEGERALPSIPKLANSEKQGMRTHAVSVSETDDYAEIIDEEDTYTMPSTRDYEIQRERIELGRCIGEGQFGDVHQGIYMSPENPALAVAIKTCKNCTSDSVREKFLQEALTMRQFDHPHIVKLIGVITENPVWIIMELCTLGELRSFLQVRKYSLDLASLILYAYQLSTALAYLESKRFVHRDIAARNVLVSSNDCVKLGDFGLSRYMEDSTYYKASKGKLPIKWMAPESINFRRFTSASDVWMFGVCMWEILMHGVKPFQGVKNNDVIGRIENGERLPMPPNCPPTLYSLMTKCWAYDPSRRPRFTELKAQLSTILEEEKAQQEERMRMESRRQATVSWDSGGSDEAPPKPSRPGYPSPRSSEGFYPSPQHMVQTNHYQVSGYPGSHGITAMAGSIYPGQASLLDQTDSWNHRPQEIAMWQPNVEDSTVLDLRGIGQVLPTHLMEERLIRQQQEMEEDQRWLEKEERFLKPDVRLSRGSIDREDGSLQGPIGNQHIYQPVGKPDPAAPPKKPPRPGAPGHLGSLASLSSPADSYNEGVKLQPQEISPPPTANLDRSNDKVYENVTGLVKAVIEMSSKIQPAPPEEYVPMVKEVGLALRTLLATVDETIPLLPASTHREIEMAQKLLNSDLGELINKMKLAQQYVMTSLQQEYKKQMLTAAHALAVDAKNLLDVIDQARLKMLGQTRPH
Chain of Albumin (Bos taurus) (P02769 whole entry, looked up): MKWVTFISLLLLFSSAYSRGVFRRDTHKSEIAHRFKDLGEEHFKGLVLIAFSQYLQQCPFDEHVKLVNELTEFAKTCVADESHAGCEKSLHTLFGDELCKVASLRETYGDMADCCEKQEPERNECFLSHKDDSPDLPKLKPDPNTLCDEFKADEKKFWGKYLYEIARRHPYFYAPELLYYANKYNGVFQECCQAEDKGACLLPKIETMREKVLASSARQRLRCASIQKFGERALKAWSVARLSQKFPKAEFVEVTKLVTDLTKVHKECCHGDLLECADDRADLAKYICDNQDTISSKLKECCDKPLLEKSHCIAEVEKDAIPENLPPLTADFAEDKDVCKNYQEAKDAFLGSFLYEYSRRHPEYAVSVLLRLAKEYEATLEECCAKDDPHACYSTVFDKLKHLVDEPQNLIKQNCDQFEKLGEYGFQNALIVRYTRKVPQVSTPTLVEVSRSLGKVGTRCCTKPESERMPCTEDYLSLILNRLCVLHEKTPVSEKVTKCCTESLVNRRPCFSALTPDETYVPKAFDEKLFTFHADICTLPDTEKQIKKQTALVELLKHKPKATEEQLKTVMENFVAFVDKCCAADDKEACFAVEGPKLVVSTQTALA
Chain of Follistatin (Homo sapiens) (P19883 whole entry, looked up): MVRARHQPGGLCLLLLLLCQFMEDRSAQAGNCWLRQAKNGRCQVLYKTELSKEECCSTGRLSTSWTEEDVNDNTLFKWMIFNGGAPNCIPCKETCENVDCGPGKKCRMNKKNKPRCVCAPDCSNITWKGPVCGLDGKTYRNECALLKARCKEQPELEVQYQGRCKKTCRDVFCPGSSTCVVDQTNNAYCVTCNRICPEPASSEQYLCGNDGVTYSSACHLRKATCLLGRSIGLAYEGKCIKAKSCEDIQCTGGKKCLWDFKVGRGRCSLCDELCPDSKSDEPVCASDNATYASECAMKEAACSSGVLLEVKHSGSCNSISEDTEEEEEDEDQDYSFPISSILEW
Chain of Fibroblast growth factor 2 (Homo sapiens) (P09038 whole entry, looked up): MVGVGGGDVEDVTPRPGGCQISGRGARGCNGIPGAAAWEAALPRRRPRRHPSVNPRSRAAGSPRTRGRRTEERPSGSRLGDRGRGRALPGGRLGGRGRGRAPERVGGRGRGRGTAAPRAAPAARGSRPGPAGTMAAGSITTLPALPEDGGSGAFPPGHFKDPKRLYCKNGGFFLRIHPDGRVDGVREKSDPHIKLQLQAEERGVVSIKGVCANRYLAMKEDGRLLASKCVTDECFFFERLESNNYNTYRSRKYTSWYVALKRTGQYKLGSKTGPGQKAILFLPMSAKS

Structure (SMILES) | composite z-score (Albumin (Bos taurus)) | composite Z-score [1] | composite z-score [2] | composite z-score [3] | composite z-score [4] | composite z-score [5] | composite z-score [6] | composite z-score (Sam68 (KHDRBS1)) | composite z-score [7] | composite z-score [8] | composite z-score [9] | composite z-score [10] | composite z-score [11] | composite z-score [12] | composite z-score [13] | composite z-score [14] | z-score [15] | composite z-score (Lefty1) | composite z-score [16] | z-score [17]
COCCOC(=O)N1C(=O)[C@@]2(c3ccccc31)[C@H](C(=O)N1CCc3cc(OC)c(OC)cc3C1)[C@H]1C(=O)O[C@H](c3ccccc3)[C@H](c3ccccc3)N1[C@@H]2c1ccc(O)cc1 | 0.795 | 0.27 (inactive) | -0.0072 | 0.0129 | 0.424 | 2.19 | 0.808 | 1.31 | 0.628 | 1.17 | 2.07 | 1.18 | 0.381 | 0.864 | 1.09 | 1.26 | 0.674 | 0.788 | 0.74 | -5.57 (inactive)
C[N+](C)(C)CCCCCCNC(=O)[C@H]1C[C@H]2C(=O)N[C@@H](Cc3ccccc3)C(=O)N2[C@H]1c1cccc(OCCO)c1 | -0.174 | 0.35 (inactive) | -0.1 | -0.107 | 0.638 | 2.1 | 0.319 | 0.699 | 1.01 | 0.996 | 0.357 | 0.69 | 0.118 | 0.22 | 1.16 | 1.83 | -0.585 | 1.4 | -0.046 | 0.0538 (inactive)
O=c1cccc(-c2ccccc2Cl)o1 | 0.18 | 0.0241 (inactive) | -0.177 | -0.199 | -0.0836 | -0.011 | -0.235 | 0.102 | 0.0431 | -0.415 | 0.0166 | 0.461 | 0.678 | -0.0231 | 0.0968 | -0.488 | -0.556 | 0.0182 | -0.0467 | 0.294 (inactive)
CCOC(=O)C1=CC[C@@H](c2ccc(C(F)(F)F)cc2)N(S(=O)(=O)c2ccc(C)cc2)[C@H]1c1ccccc1 | 0.871 | 0.506 (inactive) | 0.158 | 0.21 | 0.603 | 2.27 | 0.782 | 1.31 | -0.863 | 1.13 | 2.1 | 1.21 | 0.81 | 0.955 | 0.377 | -0.149 | -1.9 | 0.0777 | 1.22 | 0.849 (inactive)
C=CCNC(=O)[C@@H]1[C@H]2C(=O)O[C@H](c3ccccc3)[C@H](c3ccccc3)N2[C@H](c2ccc(OCCO)cc2)[C@@]12C(=O)N(C(=O)OCCOC)c1ccc(C#CCNC(N)=O)cc12 | -0.178 | 0.0253 (inactive) | 0.163 | -0.0632 | 0.513 | 1.02 | 0.662 | 1.3 | 0.305 | 1.1 | 1.26 | 1.17 | 0.613 | 0.82 | 1.38 | 1.34 | -0.746 | 0.947 | 0.94 | -0.94 (inactive)
C[N+](C)(C)CCCC[C@@H]1NC(=O)[C@@H]2C[C@H](C(=O)NCCCCCCNC(=O)CS)[C@H](c3ccc(O)cc3)N2C1=O | 0.303 | 0.0896 (inactive) | -0.443 | -0.115 | 0.82 | 0.443 | 0.596 | -0.731 | -0.377 | 0.871 | 0.271 | -0.982 | -0.531 | -0.33 | 0.0054 | -0.117 | -0.122 | -0.237 | -0.341 | 0.182 (inactive)
